According to publication PMC8384837, “Expanding the binding specificity for RNA recognition by a PUF domain”:
Numbering of substitutions follows the chain as printed.

Columns and labels:
Test in all cases: yeast three-hybrid, YBZ-1, SC-Leu-His + 0.5 mM 3-AT, 4 days
Conditions in all cases: tags: N-Gal4 AD-HA kept; label: inside an RPR1-promoter hybrid RNA with tandem MS2 sites; ssRNA
PUM1 PUF domain R4-AHP = PUM1 PUF domain R4-AHP (Homo sapiens, UniProt Q14671 828-1176, N971A;Q975P)
Outline: (§1)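 A centromeric plasmid in strain YBZ-1 co-expressed Pumilio-1 PUF domain libraries, randomized at the three base-contacting residues of each repeat, with matching RNA elements; the strain carries a LexA–MS2 coat fusion and a HIS3 reporter. After four days on SC-Leu (input) or SC-Leu-His + 0.5 mM 3-AT (selection), the repeat regions were PCR-amplified and Illumina-sequenced. The interaction score is the log change in variant frequency from input to selection, using log2 and a pseudocount of 1 where absent.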

PUM1 PUF domain R7-GGK = PUM1 PUF domain R7-GGK (Homo sapiens, UniProt Q14671 828-1176, S1079G;N1080G;E1083K)
Outline: as §1

PUM1 PUF domain R4-QPS = PUM1 PUF domain R4-QPS (Homo sapiens, UniProt Q14671 828-1176, N971Q;H972P;Q975S)
Outline: as §1

PUM1 PUF domain R6-NRI = target: T1, PUM1 PUF domain R6-NRI (Homo sapiens, UniProt Q14671 828-1176, Y1044R;Q1047I)
T1 sequence: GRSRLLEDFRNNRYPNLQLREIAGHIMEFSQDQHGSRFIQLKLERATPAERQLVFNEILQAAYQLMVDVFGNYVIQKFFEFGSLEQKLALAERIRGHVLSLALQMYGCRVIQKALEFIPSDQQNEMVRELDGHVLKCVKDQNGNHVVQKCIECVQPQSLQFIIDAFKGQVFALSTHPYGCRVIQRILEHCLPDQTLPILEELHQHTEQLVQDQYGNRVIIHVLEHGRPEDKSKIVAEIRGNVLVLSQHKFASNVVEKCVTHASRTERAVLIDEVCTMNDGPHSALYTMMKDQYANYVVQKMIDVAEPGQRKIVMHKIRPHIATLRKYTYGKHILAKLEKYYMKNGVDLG
Outline: as §1

PUM1 PUF domain R3-SRP = PUM1 PUF domain R3-SRP (Homo sapiens, UniProt Q14671 828-1176, C935S;Q939P)
Outline: as §1

PUM1 PUF domain R6-HFS = target: T2, PUM1 PUF domain R6-HFS (Homo sapiens, UniProt Q14671 828-1176, N1043H;Y1044F;Q1047S)
T2 sequence: T1 sequence with N216H, R217F, I220S
Outline: as §1

PUM1 PUF domain R8-RFM = PUM1 PUF domain R8-RFM (Homo sapiens, UniProt Q14671 828-1176, N1122R;Y1123F;Q1126M)
Outline: as §1

PUM1 PUF domain R8-LYR = PUM1 PUF domain R8-LYR (Homo sapiens, UniProt Q14671 828-1176, N1122L;Q1126R)
Outline: as §1

PUM1 PUF domain R3-GRH = PUM1 PUF domain R3-GRH (Homo sapiens, UniProt Q14671 828-1176, C935G;Q939H)
Outline: as §1

PUM1 PUF domain R3-RAV = PUM1 PUF domain R3-RAV (Homo sapiens, UniProt Q14671 828-1176, C935R;R936A;Q939V)
Outline: as §1

PUM1 PUF domain R3-RQR = PUM1 PUF domain R3-RQR (Homo sapiens, UniProt Q14671 828-1176, C935R;R936Q;Q939R)
Outline: as §1

PUM1 PUF domain R5-HLY = PUM1 PUF domain R5-HLY (Homo sapiens, UniProt Q14671 828-1176, C1007H;R1008L;Q1011Y)
Outline: as §1

PUM1 PUF domain R1-KIM = PUM1 PUF domain R1-KIM (Homo sapiens, UniProt Q14671 828-1176, S863K;R864I;Q867M)
Outline: as §1

PUM1 PUF domain R1-NWV = PUM1 PUF domain R1-NWV (Homo sapiens, UniProt Q14671 828-1176, S863N;R864W;Q867V)
Outline: as §1

GGCUAGAACUAGUGGAUCCCCCGGCGCCCGGCGGCUCGAGCCCGGGUAAGUGUACAUAGUCUGCAUGCCGCCGGGCGCCAUGCCUGCAGGUCGACUCUAGAAAACAUG
binding signal (PUM1 PUF domain R4-AHP): 4.93 log2 enrichment (interaction score)

GGCUAGAACUAGUGGAUCCCCCGGCGCCCGGCGGCUCGAGCCCGGGUAAGUUUAAAUAGUCUGCAUGCCGCCGGGCGCCAUGCCUGCAGGUCGACUCUAGAAAACAUG
binding signal (PUM1 PUF domain R7-GGK): 3.4 log2 enrichment (interaction score)

GGCUAGAACUAGUGGAUCCCCCGGCGCCCGGCGGCUCGAGCCCGGGUAAGUGUAAAUAGUCUGCAUGCCGCCGGGCGCCAUGCCUGCAGGUCGACUCUAGAAAACAUG
binding signal (PUM1 PUF domain R4-QPS): 1.44 log2 enrichment (interaction score)
binding signal (PUM1 PUF domain R6-NRI): 4.34 log2 enrichment (interaction score)
binding signal (PUM1 PUF domain R3-SRP): 5.42 log2 enrichment (interaction score)
binding signal (PUM1 PUF domain R6-HFS): 4.79 log2 enrichment (interaction score)
binding signal (PUM1 PUF domain R8-RFM): 4.37 log2 enrichment (interaction score)
binding signal (PUM1 PUF domain R8-LYR): 4.3 log2 enrichment (interaction score)
binding signal (PUM1 PUF domain R3-GRH): 4.23 log2 enrichment (interaction score)

GGCUAGAACUAGUGGAUCCCCCGGCGCCCGGCGGCUCGAGCCCGGGUAAGUGUAUAUAGUCUGCAUGCCGCCGGGCGCCAUGCCUGCAGGUCGACUCUAGAAAACAUG
binding signal (PUM1 PUF domain R4-QPS): 3.86 log2 enrichment (interaction score)

GGCUAGAACUAGUGGAUCCCCCGGCGCCCGGCGGCUCGAGCCCGGGUAAGUGUAAUUAGUCUGCAUGCCGCCGGGCGCCAUGCCUGCAGGUCGACUCUAGAAAACAUG
binding signal (PUM1 PUF domain R3-RAV): 3.5 log2 enrichment (interaction score)
binding signal (PUM1 PUF domain R3-RQR): 3.88 log2 enrichment (interaction score)
binding signal (PUM1 PUF domain R3-SRP): 1.56 log2 enrichment (interaction score)

GGCUAGAACUAGUGGAUCCCCCGGCGCCCGGCGGCUCGAGCCCGGGUAAGUGUCAAUAGUCUGCAUGCCGCCGGGCGCCAUGCCUGCAGGUCGACUCUAGAAAACAUG
binding signal (PUM1 PUF domain R5-HLY): 3.47 log2 enrichment (interaction score)

GGCUAGAACUAGUGGAUCCCCCGGCGCCCGGCGGCUCGAGCCCGGGUAAGUGAAAAUAGUCUGCAUGCCGCCGGGCGCCAUGCCUGCAGGUCGACUCUAGAAAACAUG
binding signal (PUM1 PUF domain R6-NRI): 2.1 log2 enrichment (interaction score)

GGCUAGAACUAGUGGAUCCCCCGGCGCCCGGCGGCUCGAGCCCGGGUAAGUGUAAAUUGUCUGCAUGCCGCCGGGCGCCAUGCCUGCAGGUCGACUCUAGAAAACAUG
binding signal (PUM1 PUF domain R1-KIM): 3.49 log2 enrichment (interaction score)
binding signal (PUM1 PUF domain R1-NWV): 4.33 log2 enrichment (interaction score)
